Assay [1] is described as follows: qHTS for compounds that reverse cellular toxicity of Amyloid beta (A-beta) peptide in yeast: LOPAC Validation Assay (AID 720559).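 Also: plate controls were DMSO for no effect and equimolar ferric chloride plus clioquinol rescue for full effect.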 In a few lines: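 OD600 growth readout after 48 hr at 30 C; A-beta-toxic yeast plus pinned compounds in medium. Normalization: DMSO = negative, equimolar FeCl3 + clioquinol = positive.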
Background: Quantitative high-throughput screening tests each substance at several concentrations.

Assay [2] is described as follows: qHTS for Activators of Parkin Expression: LOPAC Validation Assay (NLuc Reporter) (AID 720572). In a few lines:
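Compound effects on Parkin promoter activity were measured as NanoLuc luminescence after 24 h at 37 C. The neuronal reporter line also carried FLuc, which was read first. LOPAC compounds were tested at 7 concentrations, with normalization to DMSO (0%) and positive control (100%).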

Assay [3] has as its target T1, Hexokinase-4 (Homo sapiens) + Glucokinase regulatory protein (Homo sapiens) (UniProt P35557+Q14397). Description: qHTS assay for inhibitors of recombinant human GCK-GKRP interaction: Diaphorase-coupled assay (AID 743205). In a few lines:
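Resorufin fluorescence (525/590 nm), read each minute over 30 min, reports GCK activity coupled via G6PDH and diaphorase. Reaction: 10 nM GST-GCK, 10 nM FLAG-GKRP, 5 mM glucose, 0.4 mM ATP, 0.15 mM NADP+, 0.1 mM resazurin.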

The target in assay [4] is T1, Hexokinase-4 (Homo sapiens) + Glucokinase regulatory protein (Homo sapiens). Description: qHTS assay for inhibitors of recombinant human GCK-GKRP interaction: ADP-Glo assay (AID 743206).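 Also: plate controls were DMSO plus enzyme for no effect and no enzyme for full effect.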 An outline of the steps: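 Pin-transferred compounds meet a 15 nM GST-GCK/15 nM FLAG-GKRP/2 uM S6P mix (dispense concentrations). ATP is then added to 0.4 mM final with 5 mM glucose, and the reaction runs 60 min at room temperature. ADP is quantified luminescently.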

For assay [5] the target is unchanged. Description: qHTS assay for inhibitors of recombinant human GCK-GKRP interaction: HTRF assay (AID 743207).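 Also: 0% = DMSO with GCK present and -100% = DMSO wells lacking GCK.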 An outline of the steps:
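HTRF read-out (ex 320 nm; 615/665 nm emission) after 60 min RT equilibration of 5 nM GST-GCK, 5 nM FLAG-GKRP, 2 uM S6P, compound and anti-FLAG/anti-GST detection antibodies; signal normalized between DMSO wells with and without GCK.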

The nature of assay [6]: qHTS Assay for Identifying Gametocytocidal Compounds (AID 743244). Also: potency is read from the fitted curve at half-maximal effect.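 As to max response: % is scaled to controls: 0 for no effect and ±100 for the full control effect; actives lower the fluorescent signal which means gametocytes are killed.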 The settings on record: P. falciparum 3D7 stage III-V gametocytes, alamarBlue, 72 h; max response: stronger effect = lower value. In a few lines:
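Late gametocytes (III–V), P. falciparum 3D7; 72 h drug, then 24 h alamarBlue; resazurin reduction read by fluorescence.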

The nature of assay [7]: qHTS profiling of the MIPE4 collection as inhibitors of Plasmodium falciparum (3D7) proliferation (AID 743344; call rule not given here;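 also: scaled between DMSO vehicle wells and 0.29 µM artemisinin as full inhibition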). The note with it: P. falciparum 3D7 in erythrocytes, SYBR Green DNA fluorescence, 72 h; at 28.5 µM (top of the series) unless noted. An outline of the steps:
(§1)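 Parasite DNA was quantified by SYBR Green I fluorescence (ex 485, em 535 nm) after overnight lysis in saponin/Triton buffer at room temperature. Cultures at 0.3% parasitemia and 2.5% hematocrit were first exposed to compound for 72 h at 37 C; signals were normalised to artemisinin (0.29 uM) and vehicle wells.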

Assay [8] is described as follows: qHTS profiling of the MIPE4 collection as inhibitors of Plasmodium falciparum (DD2) proliferation (AID 743345; call rule not given here). The settings on record: P. falciparum Dd2 in erythrocytes, SYBR Green DNA, 72 h; at 28.5 µM (top of the series) unless noted. An outline of the steps:
as §1

Assay [9] in a line: qHTS profiling of the MIPE4 collection as inhibitors of Plasmodium falciparum (DD2) proliferation (Rep 2) (AID 743346; call rule not given here). The settings on record: P. falciparum Dd2 in erythrocytes, SYBR Green DNA, 72 h; at 28.5 µM (top of the series) unless noted. An outline of the steps:
as §1

Assay [10] is described as follows: qHTS assay for small molecule agonists of the antioxidant response element (ARE) signaling pathway measured by Nrf2-dependant transcriptional activity (AID 720636; active = well fitted curve in the direction sought with a large enough effect in the repeat runs; an effect the other way counts as inactive or inconclusive;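 also: HepG2 cells with an ARE-driven luciferase reporter; % of control where 0% means no effect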). In a few lines:
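HepG2 ARE-luc reporter line, 1% dialyzed FBS; 6 hr attachment at 37 C, compound pinned in, 16 hr at 37 C/5% CO2; ONE-Glo, 30 min RT, luminescence read.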

The nature of assay [11]: qHTS assay for small molecule antagonists of the retinoid-related orphan receptor gamma (ROR-gamma) signaling pathway - cell viability counter screen (AID 720652; active = well fitted curve in the direction sought with a large enough effect in the repeat runs; an effect the other way counts as inactive or inconclusive;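 also: CHO reporter cells with doxycycline-induced ROR-gamma expression; compound exposure lasted 16 hr before ATP read; % is scaled to controls: 0 for no effect and ±100 for the full control effect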). In a few lines: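 Steps: seed CHO cells bearing TET-inducible ROR and ROR response element-luciferase; rest 5 hr at 37 C; add compound, then doxycycline; incubate 16 hr; add CellTiter-Glo and read luminescence as ATP-based viability.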

Assay [12] can be described thus: qHTS assay for small molecule agonists of the antioxidant response element (ARE) signaling pathway measured by Nrf2-dependant transcriptional activity - cell viability counter screen (AID 720653; active = well fitted curve in the direction sought with a large enough effect in the repeat runs; an effect the other way counts as inactive or inconclusive; also: % is scaled to controls: 0 for no effect and ±100 for the full control effect). The note with it: ARE-bla HepG2 viability, CellTiter-Glo ATP luminescence, 16 h; max response: stronger effect = lower value. In a few lines:
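Cytotoxicity counter screen: intracellular ATP quantified by CellTiter-Glo luminescence in the same ARE-bla HepG2 plates, after 16 h compound exposure and a 2 h beta-lactamase substrate step.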

Assay [13] is described as follows: qHTS assay for cell viability of HEK293 cells (AID 743288). Also: nearly all actives have a fitted effect of over 50% in size. Also: potency is read from the fitted curve at half-maximal effect. As to max response: % is scaled to controls: 0 for no effect and ±100 for the full control effect. The settings on record: ATP luminescence (CellTiter-Glo), 18 h; max response: stronger effect = lower value. In a few lines: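 ATP luminescence (CellTiter-Glo) reports metabolically competent cell number after parental HEK293 cells, 2,000/well, were treated with DMSO-dissolved compounds for 18 h at 37 C; reagent incubation 30 min, room temperature.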

A short description of assay [14]: qHTS assay for cell viability of the p53RE-bla HCT-116 cell line (AID 743292). Also: % is scaled to controls: 0 for no effect and ±100 for the full control effect; nearly all actives have a fitted effect of over 55% in size. An outline of the steps: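 Luminescent ATP quantitation (CellTiter-Glo) served as the viability read-out; reagent was added after 16 h compound exposure at 37 C and read after 30 min at room temperature. Cells: p53RE-bla HCT-116, 4,000 per well.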
Assay [15] is described as follows: qHTS for Activators of Parkin Expression: LOPAC Validation Assay (FLuc Reporter) (AID 720573). An outline of the steps:
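FLuc luminescence read-out from a neuronal line expressing a Parkin-promoter-driven coincidence reporter. Cells treated 24 h at 37 C, 5% CO2 with compounds at 7 concentrations; signal increase normalized to DMSO and positive control.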

Several values for one entry are separate records, joined by “and”; a condition that tells them apart may be missing. Identical values can stand only once. Results filed as inconclusive are left out. A structure can be active in one record and inactive in another. Activity calls are given as the source filed them. Unless noted, calls follow the shape of the dose curve; as a rule, active = well fitted curve in the direction sought with a large enough effect; inconclusive = small, poorly fitted or top-dose-only effect, or another doubt; inactive = no such curve, though single readings can be large; an effect the other way counts as inactive or inconclusive.

T1 sequence (P35557 whole entry, looked up): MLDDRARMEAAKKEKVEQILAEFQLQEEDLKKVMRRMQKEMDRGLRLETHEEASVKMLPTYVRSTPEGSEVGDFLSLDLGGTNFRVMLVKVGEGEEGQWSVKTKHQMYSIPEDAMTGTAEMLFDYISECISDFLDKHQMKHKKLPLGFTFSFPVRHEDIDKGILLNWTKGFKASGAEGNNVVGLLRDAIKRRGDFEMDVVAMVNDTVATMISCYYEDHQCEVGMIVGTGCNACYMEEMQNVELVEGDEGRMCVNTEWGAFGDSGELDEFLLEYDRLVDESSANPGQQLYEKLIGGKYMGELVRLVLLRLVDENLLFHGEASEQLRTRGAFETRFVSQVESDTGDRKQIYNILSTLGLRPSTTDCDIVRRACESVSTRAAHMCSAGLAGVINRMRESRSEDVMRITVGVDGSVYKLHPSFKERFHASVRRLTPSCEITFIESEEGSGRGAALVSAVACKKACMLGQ
T1 sequence (Q14397 whole entry, looked up): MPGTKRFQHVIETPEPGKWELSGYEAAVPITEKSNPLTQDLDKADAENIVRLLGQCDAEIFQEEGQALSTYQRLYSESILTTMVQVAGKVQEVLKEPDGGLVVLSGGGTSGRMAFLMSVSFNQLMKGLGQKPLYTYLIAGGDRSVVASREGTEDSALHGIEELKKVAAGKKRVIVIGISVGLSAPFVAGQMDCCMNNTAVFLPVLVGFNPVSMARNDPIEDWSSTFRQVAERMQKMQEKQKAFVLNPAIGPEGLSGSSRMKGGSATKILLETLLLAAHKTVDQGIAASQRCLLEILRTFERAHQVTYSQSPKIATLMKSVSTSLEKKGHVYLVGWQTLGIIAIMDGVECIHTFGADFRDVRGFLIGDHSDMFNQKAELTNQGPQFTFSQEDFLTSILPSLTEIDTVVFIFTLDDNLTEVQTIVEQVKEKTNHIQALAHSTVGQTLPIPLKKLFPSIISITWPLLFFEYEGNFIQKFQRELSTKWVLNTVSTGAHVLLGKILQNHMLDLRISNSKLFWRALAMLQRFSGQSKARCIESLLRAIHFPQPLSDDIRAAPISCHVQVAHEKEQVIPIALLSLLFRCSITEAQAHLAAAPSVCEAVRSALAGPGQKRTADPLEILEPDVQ

Take `CN1C2CCC1CC(OC(=O)C(CO)c1ccccc1)C2` (centres undefined): the result in [1] and in [2] was inactive. Further, the Potency entry in [3], in [4] and in assay [5] was “inactive” throughout.

For the compound `CC(C)(C)C(=O)Oc1ccc(S(=O)(=O)Nc2ccccc2C(=O)NCC(=O)O)cc1`, the max response in [6] is 3.13% (inactive). In assay [7], this compound gave a parasite growth, % of DMSO control of 101%. Moreover, in assay [8], the parasite growth remaining, % of DMSO control (lower = more inhibition) was 92.3%. For the same compound, in assay [9], the parasite growth, % of control (lower = inhibition) amounted to 91.4%.

Take `O=C(C1CCCCC1)N1CC(=O)N2CCc3ccccc3C2C1` (centres undefined): the compound was classed as inactive in assay [1]. In addition, in assay [6], the max response was 3.64% (inactive) and 8.77% (inactive). The parasite growth, % of DMSO control in assay [7] came to 61.4%. The parasite growth remaining, % of DMSO control (lower = more inhibition) in [8] is 89.3%.

Turning to `COc1ccc2[nH]cc(CCNC(C)=O)c2c1`, the compound was called inactive in assay [1], in [2] and in assay [10]. Moreover, the Potency result in assay [11], in [3], in [4], in assay [5] and in [14] was “inactive” each time. In addition, the max response in assay [12] is -10.7% (inactive) and -6.82% (inactive) and 8.47% (inactive); in assay [6], 6.15% (inactive) and 3.87% (inactive); in assay [13], -9.99% (inactive) and -9.18% (inactive) and -3.1% (inactive). Moreover, the parasite growth, % of DMSO control in assay [7] is 89.5% and 101%. For the same compound, the parasite growth remaining, % of DMSO control (lower = more inhibition) in assay [8] was 107% and 104%. In addition, in assay [9], the parasite growth, % of control (lower = inhibition) is 89.3% and 83%.

In the case of `CC[N+](CC)(CC)CCOc1cccc(OCC[N+](CC)(CC)CC)c1OCC[N+](CC)(CC)CC`, the compound was classed as inactive in [1] and in [2]. For the same compound, the Potency entry in assay [3], in [4] and in assay [5] was “inactive” each time. The max response in [6] is 4.54% (inactive) and -6.53% (inactive). Further, the parasite growth remaining, % of DMSO control (lower = more inhibition) in assay [8] came to 104%.

As for `Clc1ccc2c(c1)C(N1CCNCC1)=Nc1ccccc1O2`, the compound was classed as inactive in assay [1] and in [2]. Moreover, the Potency entry in [3], in [4] and in assay [5] was “inactive” in each case. Further, the Potency in assay [6] is 0.794 µM (active). In addition, the max response in assay [6] was -3.09% (inactive). This compound had a parasite growth, % of DMSO control in assay [7] of 50.7%. Also, the parasite growth remaining, % of DMSO control (lower = more inhibition) in assay [8] was found to be 28.9%. The same compound returned a parasite growth, % of control (lower = inhibition) in assay [9] of 27.9%.

`C[C@@H]1CC(=O)NN=C1c1ccc(NN=C(C#N)C#N)cc1`: the max response in [6] is 16.6% (inactive). Also, the parasite growth, % of DMSO control in assay [7] is 8.76%. Further, the parasite growth remaining, % of DMSO control (lower = more inhibition) in assay [8] amounted to 6.4%. For the same compound, the parasite growth, % of control (lower = inhibition) in [9] was determined as 33.2%.

For the compound `CC(C(=O)O)c1cccc(C(=O)c2ccccc2)c1` (centres undefined), the compound was called inactive in assay [1] and in [2]. For the same compound, the max response in assay [6] is 3.48% (inactive) and 27.8% (inactive).

For `CC1(C)O[C@H]2CC(=O)OC[C@]23[C@H]2CC[C@@]4(C)[C@H](c5ccoc5)OC(=O)[C@H]5O[C@]54[C@]2(C)C(=O)C[C@@H]13`, the max response in assay [6] was 0.83% (inactive). This compound also yielded a parasite growth, % of DMSO control in assay [7] of 86.6%. Moreover, the parasite growth remaining, % of DMSO control (lower = more inhibition) in assay [8] came to 122%. Also, in assay [9], the parasite growth, % of control (lower = inhibition) is 82%.

Take `CC(COc1ccccc1)N(CCCl)Cc1ccccc1` (centres undefined): the compound was classed as inactive in [10]. The Potency result in assay [3], in assay [4], in [5] and in assay [14] was “inactive” throughout. For the same compound, the Potency in assay [13] was 35.5 µM (active). In assay [7], the parasite growth, % of DMSO control amounted to 90.3%. The parasite growth remaining, % of DMSO control (lower = more inhibition) in [8] was determined as 26.2%. In assay [9], the parasite growth, % of control (lower = inhibition) is 27%.

Turning to `Cc1ccccc1N1C(=O)c2cc(S(N)(=O)=O)c(Cl)cc2NC1C` (centres undefined), the call in assay [1] and in [2] was inactive. Also, the Potency entry in assay [3], in assay [4] and in assay [5] was “inactive” throughout. In assay [6], the max response is 6.66% (inactive) and 10.8% (inactive) and 1.37% (inactive). For the same compound, the parasite growth, % of DMSO control in assay [7] is 92.5%. Moreover, the parasite growth remaining, % of DMSO control (lower = more inhibition) in [8] was found to be 51%. In assay [9], the parasite growth, % of control (lower = inhibition) turned out to be 83.2%.

As to `CC(=O)OCC(CCn1cnc2cnc(N)nc21)COC(C)=O`, the max response in [6] was 13.8% (inactive). The parasite growth, % of DMSO control in assay [7] came out at 99.1%. Also, the parasite growth remaining, % of DMSO control (lower = more inhibition) in [8] was 136%. Further, the parasite growth, % of control (lower = inhibition) in assay [9] came to 91.8%.

Take `O=c1[nH]cc(F)c(=O)[nH]1`: the result in assay [2] and in [10] was inactive. Also, the Potency entry in assay [15], in [11], in [3], in assay [4], in assay [5] and in [14] was “inactive” each time. In addition, the max response in [12] is -3.42% (inactive); in [6], 14.8% (inactive) and 3.27% (inactive); in assay [13], -0.211% (inactive). In [8], the parasite growth remaining, % of DMSO control (lower = more inhibition) came out at 18.8%.

For the origin of these results see PubChem BioAssay (NCATS).
